This is an account of results in PubChem BioAssay AID652054 (National Center for Advancing Translational Sciences (NCATS), 2013).

Screen size: about 360,000 compounds; about 9,100 (2.5%) were called active. About 4% were inconclusive and are not listed. Only a selection was taken, and actives are over-represented in it overall. Values without a mark were called inactive. No stated cut-off is given here; in the data, active means max response below about -50%; inconclusive means no clear call, values can overlap the other calls; inactive means above that.
On the % scale 0 is the no-effect control and ±100 the full control effect.

Sequence of D(3) dopamine receptor (Homo sapiens) (P35462 whole entry, looked up): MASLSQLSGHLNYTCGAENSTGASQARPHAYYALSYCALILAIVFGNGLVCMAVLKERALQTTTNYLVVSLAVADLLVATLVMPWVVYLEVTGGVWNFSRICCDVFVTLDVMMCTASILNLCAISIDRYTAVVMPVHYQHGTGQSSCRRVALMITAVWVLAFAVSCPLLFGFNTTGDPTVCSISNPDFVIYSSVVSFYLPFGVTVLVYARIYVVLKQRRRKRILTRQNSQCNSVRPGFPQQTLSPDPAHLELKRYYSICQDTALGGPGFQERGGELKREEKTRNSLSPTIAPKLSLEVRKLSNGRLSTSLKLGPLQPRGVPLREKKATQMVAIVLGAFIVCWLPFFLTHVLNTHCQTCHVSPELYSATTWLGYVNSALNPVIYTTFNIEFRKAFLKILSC

This assay has as its target D(3) dopamine receptor (Homo sapiens) (UniProt P35462). As to the kind of experiment: qHTS of D3 Dopamine Receptor Antagonist: qHTS. Particulars: D3R cells, DiscoveRx beta-arrestin luminescence, antagonist mode; hits give low values. Put shortly:
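Cells expressing the human receptor were seeded at 1500 cells/well, incubated overnight at 37 degrees C in 5% CO2, then exposed to library compounds with dopamine controls for 90 minutes at 37 degrees C before luminescent detection.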
Background: Quantitative high-throughput screening tests each substance at several concentrations.
For the molecule `CC(=O)NN=C(C)c1ccc(NC(=O)C2CC2)cc1`, the max response, negative = inhibition was 3.77%. On to `Cc1ccc(CC2CC(=O)N(c3ccc4c(c3)OCCO4)C2=O)cc1` (configuration not stated), for which the max response, negative = inhibition is 23.1%. For the molecule `COc1c(O)ccc2c1CN1CCc3cc4c(cc3C1C2)OCO4` (configuration not stated), the max response, negative = inhibition was -123% (active). As to `COc1ccc(C)cc1N(C(=O)Cn1nnc(-c2ccc(C)o2)n1)C(C(=O)NC1CCCC1)c1ccncc1` (configuration not stated), the max response, negative = inhibition was -57.8% (active). As for `CC(=O)Nc1cccc(OCC(=O)/C=C2\N(C)c3ccccc3C2(C)C)c1`, the max response, negative = inhibition was 12.1%. In the case of `COc1ccc(CC2(CO)CCN(Cc3cnn(C)c3)CC2)cc1`, the max response, negative = inhibition was 4.38%.

As to `O=[N+]([O-])c1ccc(CN2CC(N3CCC(c4ccccc4)CC3)CS2(=O)=O)cc1` (configuration not stated), the max response, negative = inhibition is -23.6%. With `CC1=C(C(=O)N2CCOCC2)CC(CC(=O)NCc2cccs2)C(=O)N1CCCN1CCCC1=O` (configuration not stated), the max response, negative = inhibition was 0%. For `COc1ccc(-c2ccc(CN3C(C(C)C)C(=O)N(Cc4cn(CC5CCCCC5)nn4)CCS3(=O)=O)cc2)cn1` (configuration not stated), the max response, negative = inhibition was 14.3%. On to `COc1ccccc1N1CCN(c2ccc([N+](=O)[O-])nc2)CC1`, for which the max response, negative = inhibition was 5.81%.

`CCN1CCN(C(c2cccnc2)c2cc(Cl)c3cccnc3c2O)CC1` (configuration not stated): the max response, negative = inhibition is -91.7% (active).

As for `CCOc1ccccc1NC(=O)c1cc(S(=O)(=O)N2CCC3(CC2)OCCO3)ccc1F`, the max response, negative = inhibition is -83.8% (active). For the molecule `CCOC(=O)[C@]12CCC=C1N(Cc1ccccc1)C(=O)[C@H](CC(=O)N1CCCC1)C2`, the max response, negative = inhibition was -17.7%.

As to `Cc1ccc(-c2cc(C(=O)NC3CCN(Cc4ccccc4)CC3)c3ccccc3n2)cc1`, the max response, negative = inhibition was -13.4%. For the molecule `CCc1nc2ccc(C(=O)NC3CCN(Cc4ccccc4)CC3)cn2c1N(C)CCN1CCOCC1`, the max response, negative = inhibition was 14%. As for `CCc1nc2c(OCCOc3ccccc3)cccn2c1N(C)C(=O)c1ccccc1F`, the max response, negative = inhibition is 14.9%. In the case of `CSc1ncnc2c1ncn2CCCNCC1CCCCC1` it was -105% (active); in that of `CC(=O)c1c(C)[nH]c(C(=O)NCc2ccc(C)cc2)c1C`, -6.75%; in that of `COc1ccc(CN2C(=O)C(CC(=O)NC3CCCCC3)CC(C(=O)N3CCOCC3)=C2C)cc1` (configuration not stated), -7.02%. Consider `Fc1ccc(N2CCN(Cc3cnc(Oc4ccc(Br)cc4)s3)CC2)cc1`, for which the max response, negative = inhibition is -67.9% (active). With `Cc1cc(C)n(-c2c(F)c(F)c(COC(=O)c3ccccc3)c(F)c2F)n1`, the max response, negative = inhibition was -2%. On to `CC(CNc1ccc([N+](=O)[O-])cc1)NC(=O)c1ccccc1Br` (configuration not stated), for which the max response, negative = inhibition was 3.2%. As to `CCOC(=O)C1=CCC(c2ccc(F)cc2)N(S(=O)(=O)c2ccc(C)cc2)C1` (configuration not stated), the max response, negative = inhibition was -25.7%. Then `O=C(Nc1ccc(C2CC2(Cl)Cl)cc1)c1cccc([N+](=O)[O-])c1` (configuration not stated), with -14.6%; and `CCOc1ccc(/C=C2\SC(=S)N(NC(=O)c3ccncc3)C2=O)cc1OC`, with -13.1%.

With `O=C(Nc1ccc(F)c([N+](=O)[O-])c1)C1CC(=O)N(Cc2ccccc2)C1` (configuration not stated), the max response, negative = inhibition is 16.3%. In the case of `C[C@H]1CN([C@@H](C)CO)C(=O)c2cc(-c3cccc(F)c3)cnc2O[C@@H]1CN(C)S(C)(=O)=O` it was 17.3%; in that of `COc1ccc(C(=O)N2CCC(C(=O)Nc3ccc(C)cc3)CC2)cc1`, 9.09%.

As for `O=C(CCCn1c(=O)[nH]c2cc(Cl)ccc2c1=O)NCCN1CCN(c2ccccc2)CC1`, the max response, negative = inhibition is -29.2%.

With `COc1ccc(-c2cc3c(c4c2ccn4C)C2CCC3C2)cn1` (configuration not stated), the max response, negative = inhibition was 12.4%. In the case of `CCCCN(CC)CCNC(=O)c1[nH]c(C)c(C(C)=O)c1C`, the max response, negative = inhibition is -58.3% (active). For the molecule `O=Nc1c(O)cc(O)c2ccccc12`, the max response, negative = inhibition was 9%. Take `CCOC(=O)c1c(S(=O)(=O)Nc2ccc(CN3CCC(C)CC3)cc2)c(C)n(C)c1C`: the max response, negative = inhibition is -51% (active). Regarding `OCCC#Cc1ccc(N2C(c3ccsc3)=Cc3ccc(F)cc3C2c2c[nH]c3ccccc23)cc1` (configuration not stated), the max response, negative = inhibition is -3.75%. With `CN1CCN(c2ccc([N+](=O)[O-])c(Sc3nc4ccccc4[nH]3)c2)CC1`, the max response, negative = inhibition was -91.8% (active). On to `Cc1cccc(NC(=S)NCc2ccc3[nH]c4c(c3c2)CCCC4)c1`, for which the max response, negative = inhibition is -3.36%. Then `CCN(CC)c1ccc([N+](=O)[O-])cc1C(=O)O`, with 9.06%. In the case of `COc1ccc(-c2nc3ccc(Br)cn3c2Cc2ccc(C)cc2)cc1OC` it was 33.3%; in that of `COc1ccc(N2CCN(CCNC(=O)Nc3cc(Cl)ccc3Cl)CC2)cc1`, -2.75%; in that of `Cc1nc2c(OCc3ccc(Cl)cc3Cl)cccn2c1N(C)CC1CC1`, -58.1% (active). For `C/C(=N\NC(=O)Cc1ccc(Cl)cc1)c1ccccn1`, the max response, negative = inhibition is -93.2% (active).

For the molecule `Cc1cccc(-c2cnc(C(O)c3cc(C)cc(C)c3)[nH]2)c1` (configuration not stated), the max response, negative = inhibition is 0%. Consider `C[C@@H]1CCCCO[C@H](CN(C)Cc2ccccc2)[C@@H](C)CN([C@H](C)CO)C(=O)c2cc(NS(=O)(=O)c3ccc(Cl)cc3)ccc2O1`, for which the max response, negative = inhibition is -0.783%. For the molecule `Cc1ccc(/C=N/NC(=O)COc2ccccc2-c2ccccc2)cc1`, the max response, negative = inhibition is 25.4%. As to `CCN(CC(=O)Nc1c(F)cccc1F)C(=O)c1ccc(Sc2nncn2C)c([N+](=O)[O-])c1`, the max response, negative = inhibition was 2.59%.

Turning to `COc1ccc(/C=N/NC(=O)CNC(=O)c2ccc(S(=O)(=O)N3CCCC3)cc2)c(OC)c1`, the max response, negative = inhibition was -0.269%. For `CC(OC(=O)c1cccc(S(=O)(=O)N2CCOCC2)c1)C(=O)NCC1CCCCC1` (configuration not stated), the max response, negative = inhibition was -12.6%. As for `CCCS(=O)(=O)NC(=O)C1(C)CCCN(C(=O)c2cccs2)C1` (configuration not stated), the max response, negative = inhibition was -7.3%.

As for `COc1ccc(C(=O)NNC(=O)c2cnccn2)cc1[N+](=O)[O-]`, the max response, negative = inhibition is -63.8% (active). Turning to `O=C(NCCN1CCOCC1)c1ccc2c(c1)N(Cc1cccc(Cl)c1)C(=O)c1ccccc1S2(=O)=O`, the max response, negative = inhibition was -29.4%. For `COc1cc2c(cc1OC)CN(CC(=O)Nc1ccc(F)cc1)CC2`, the max response, negative = inhibition is -16.8%.

As to `CC(C)(C)N1C(=O)[C@H]2[C@@H](c3ccc(Br)cc3)N3C(=O)N(c4cccc(Cl)c4)C(=O)[C@@]3(C)[C@H]2C1=O`, the max response, negative = inhibition is -1.37%. With `CC(=O)Nc1ccc(C=Cc2ccc([N+](=O)[O-])cc2)cc1`, the max response, negative = inhibition is -0.898%. In the case of `O=C(CN1C(=O)c2cccc3cccc1c23)Nc1ccccc1`, the max response, negative = inhibition is 5.41%. Regarding `COc1cc(NC(=O)NCC2CCN(Cc3ccc(C)cc3)CC2)cc(OC)c1OC`, the max response, negative = inhibition was -16.2%. Then `Cc1noc(C)c1C(=O)N1CCC1(C)C(=O)NS(=O)(=O)c1ccc(C#N)cc1` (configuration not stated), with 13.1%; and `CCCC(=O)N1CCC1(C)C(=O)NS(=O)(=O)c1ccc(Cl)cc1` (configuration not stated), with 3.58%.
